Assay results from PubChem BioAssay AID1863 (Southern Research Specialized Biocontainment Screening …, 2009).
The whole screen tested about 300,000 compounds, of which about 480 (0.16%) were called active.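 The calls were made as follows: active = inhibition over 29.93%, a cutoff 3 SD above the screen mean, later confirmed by dose response; inconclusive = inhibition over 29.93% but no dose response follow-up; inactive = inhibition at most 29.93% or unconfirmed.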 Not all results are given here. Results with a measured potency or affinity are listed apart.

Test: PhoP-dependent GFP reporter repression – Salmonella Typhimurium, primary screen (AID 1863);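 also: 0% = low Mg2+ inducing control and 100% = high Mg2+ repressing control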
Details: S. Typhimurium PhoP-regulated promoter GFP reporter, 4 h; at 50 µM; hits give high values

inhibition, inactive:
Cc1ccc(C2(c3noc(CN(C)Cc4ccccn4)n3)CCCC2)cc1 1.51%, O=C(O)Cn1c(O)c(C2=c3ccccc3=NC2=O)sc1=O 3.25%, COc1cccc(N/C(N)=N/c2nc(C(F)(F)F)cc(C(F)(F)F)n2)c1 -1.8%, O=S1(=O)N=C(N/N=C/c2ccco2)c2ccccc21 11.7%, O=S1(=O)N=C(N/N=C/c2cccs2)c2ccccc21 0.95%, S=c1[nH]c2ccccc2n2c(=S)[nH]nc12 4.88%, O=c1[nH]c2ccccc2n2cnnc12 3.8%, C=CCn1c(SCC(=O)OCC)nc2cc(C(=O)NCc3ccco3)ccc2c1=O -4.98%, CCCn1nc(C(=O)OCC(=O)Nc2cccc(S(N)(=O)=O)c2)c2ccccc2c1=O -1.14%, Nc1[nH]nc2nc3ccccc3cc12 0.6%, Nc1c2ccccc2nc2ccccc12 20.8%, Nc1nc(-c2cccnc2)nn1C(=O)c1ccccc1Cl 0.52%, COc1ccc(-c2csc(NC(=O)COC(=O)c3ccco3)n2)cc1 5.57%, Cc1ccc(C(=O)OCC(=O)NC(=O)c2cccn2C)cc1[N+](=O)[O-] -12.8%, COCCCn1c(Cc2csc(Nc3ccc(F)cc3)n2)nnc1SCC(N)=O 0.4%, COc1ccc(/C(C)=N/NC(=O)CNC(=O)c2ccncc2)cc1 -0.07%, N=c1n(CC(=O)c2ccc([N+](=O)[O-])cc2)c2ccccc2n1Cc1ccccc1 39%, N=c1n(CC(=O)c2ccc([N+](=O)[O-])cc2)c2ccccc2n1Cc1ccc(Cl)cc1 25.9%, Cc1cc(C)n(C(=O)CNC(=O)c2ccc3c(c2)OCCO3)n1 -15.6%, CCO[C@@H]1OC(C(=O)N2CCCCCCC2)=C[C@H](c2cn(C(C)=O)c3ccccc23)[C@H]1CCCO -5.2%, COc1ccc(C)cc1-n1c(-c2ccncc2)n[nH]c1=S -9.19%, Cc1cccc(NC2=CC(=O)CC(C)(C)C2)c1C 2.2%, CC(C(=O)c1ccc(-c2ccccc2)cc1)[n+]1cccc(C(N)=O)c1 (configuration not stated) 2.06%, CC(C(=O)c1ccc(Br)cc1)[n+]1cccc(NC(=O)c2ccccc2)c1 (configuration not stated) -0.32%, O=C(C[n+]1cccc(CNC(=O)c2ccc(OC(F)F)cc2)c1)Nc1ccc(F)cc1 5.04%, O=C(C[n+]1cccc(CNC(=O)c2ccc(OC(F)F)cc2)c1)Nc1cccc(C(F)(F)F)c1 25.3%, CCOc1ccc(C(=O)NCC(=O)N2CCC3CCCCC3C2)cc1OCC (configuration not stated) 7.73%, COc1cc(-c2nnc(SCC(=O)/C(C#N)=C(\C)N)o2)cc(OC)c1OC 0.61%, CN(CCCC[C@H](CNCc1ccc(-c2ccccc2)cc1)N1C[C@H](c2ccccc2)N(CCc2ccc(Cl)c(Cl)c2)C(=O)C1=O)Cc1ccc(-c2ccccc2)cc1 8.2%, CCOc1ccc(CCN2C(=O)C(=O)N([C@H](CCCN(C)Cc3ccccc3)CNCc3ccccc3)C[C@@H]2C(C)C)cc1 12.1%, CCc1ccc(N2C(=O)Nc3ccccc3C2(O)C(=O)N2CCN(c3ccccn3)CC2)cc1 (configuration not stated) 10.3%, Cn1c(CSc2nc3ccccc3s2)nnc1SCC(=O)NCc1ccccn1 -6.01%, O=C1NN(c2ccccc2)C(=O)/C1=C/c1coc2ccccc2c1=O 8.22%, Cc1cc(/C=C2/C(=O)NN(c3ccccc3)C2=O)c(C)n1-c1ccc(O)cc1 -4.21%, CCOC(=O)C1=C(O)/C(=C/c2cccc(OC)c2O)N=C1C -9.18%, Cn1c(CCCNC(=O)c2cccs2)nc2ccccc21 -1.8%, Cc1ccc(NC(=O)c2ncc(Cl)c(Cl)c2Cl)cc1C 2%, O=c1[nH]c(=O)n(C2OC(CO)C(O)C2O)cc1Br (configuration not stated) 3.95%, Nc1cn(C2OC(CO)C(O)C2O)c(=O)[nH]c1=O (configuration not stated) 3.77%, Cc1cc(CNC(=O)c2cccnc2Cl)c2ccccc2n1 1.03%, CCN1/C(=C/C=C/C=C/C=C/c2sc3ccccc3[n+]2CC)Sc2ccccc21 -8.59%, CC[n+]1c(/C=C/Nc2ccccc2)sc2ccccc21 -20.8%, CC[n+]1c(/C=C/C=C/N(C(C)=O)c2ccccc2)sc2ccccc21 -10.1%, CC[n+]1c(/C=C(/C)SC)sc2ccccc21 0.31%, CC[n+]1c(/C=C(\C)SC)sc2ccccc21 0.17%, CCN1/C(=C/c2ccc3cc(C)ccc3[n+]2CC)Sc2ccccc21 -133%, CC[n+]1c(/C=C/C=C/N(C(C)=O)c2ccccc2)sc2cc(OC)ccc21 -71.7%, CCN1/C(=C\C=C(C(C)=O)C(C)=O)Sc2ccccc21 -11.4%, COCCN1CCC(CNCc2c(C(=O)N3CCCCC3)nc3c(C)cccn23)C1 (configuration not stated) -11.8%, CCOc1ccccc1CN1CCN(Cc2ccon2)CC1CCO (configuration not stated) -9.77%, COc1ccc2c(CC(=O)Nc3ccc(OC)c(S(=O)(=O)N4CCOCC4)c3)coc2c1 4.59%, O=C(NCC(O)COc1ccc([N+](=O)[O-])cc1)c1ccccc1 (configuration not stated) -9.65%, Cc1ccc(CNCCC2=CCCCC2)cc1 -46.6%, Clc1ccc(CNCCC2=CCCCC2)cc1 18.9%, O=C(NC1CC1)c1c[nH]c2ccc(S(=O)(=O)Nc3cccc(C(F)(F)F)c3)cc2c1=O 14.8%, CCn1cc(C(=O)NCc2ccccc2)c(=O)c2cc(F)c(N3CCN(C(=O)c4ccco4)CC3)cc21 6.24%, C=CCNC(=O)c1cn(CC)c2cc(N3CCN(C(=O)c4ccco4)CC3)c(F)cc2c1=O 5.05%, CCn1cc(C(=O)NCCc2ccccc2)c(=O)c2cc(F)c(N3CCN(C)CC3)cc21 -0.827%, CCn1cc(C(=O)O)c(=O)c2cc(F)c(N3CCN(C(=S)NC(=O)c4ccccc4Br)CC3)cc21 8.64%, CCC(CO)NC(=O)c1ccccc1C(F)(F)F (configuration not stated) 2.52%, O=C(O)C1C2CCC(O2)C1C(=O)Nc1ccccc1Br (configuration not stated) -9.38%, COC(=O)c1ccccc1NC(=O)C1CCN(C(=O)Cc2ccccc2)CC1 3.37%, CCOC(=O)COc1c(Br)cc(/C=C2\SC(=O)N(CC(=O)N3CCCC3)C2=O)cc1OC 5.47%, COc1ccc(N(C(=O)CNC(=O)c2cccs2)C(C(=O)NC2CCCC2)c2ccncc2)cc1 (configuration not stated) -0.95%, Cc1nc2nc3c(cn2n1)C(=O)CC(C)(C)C3 -6.32%, CC(C)n1c(SCC(=O)NC2CC2)nnc1-c1ccco1 3.76%, CCOC(=O)CSc1nc2c(c(=O)n1-c1ccc(OCC)cc1)SCC2 -4.68%, COc1ccc(C(=O)c2no[n+]([O-])c2C(=O)c2ccc(OC)cc2)cc1 -73.5%, Cc1ccc(C(=O)c2no[n+]([O-])c2C(=O)c2ccc(C)cc2)cc1 -26.5%, Cc1ccc(S(=O)(=O)NN2C(=O)c3ccccc3NC2c2ccccc2O)cc1 (configuration not stated) 2.27%, Cc1onc(-c2ccccc2)c1C(=O)NC(=S)NNC(=O)c1ccccc1O 18.4%, Cc1onc(-c2ccccc2)c1C(=O)NC(=S)NNC(=O)c1ccc(O)cc1 -7.99%, CC(C)[C@@H](COc1ccccc1)N1CCN(Cc2ccccc2)CCC1=O 11.4%, Cc1ccc(N(CC(=O)NC2CCCCC2)C(=O)CNC(=O)c2cccs2)cc1 5.02%, CNC[C@H](CC1CCCCC1)NC[C@H](CO)NCCc1cccc(C(F)(F)F)c1 13%, CNC[C@H](CC1CCCCC1)NC[C@H](CO)NCC1(c2ccccc2)CC1 5.82%, Cc1ccccc1NC(=O)NC1(C(=O)NCc2ccco2)CCCCC1 -5.56%, Cc1cccc(NC(=O)CSc2nnc(-c3ccncc3)n2CC2CCCO2)c1 (configuration not stated) 0.37%, Clc1ccc2[nH]c3c(NCC4CCCO4)ncnc3c2c1 (configuration not stated) 17.8%, Clc1ccc2[nH]c3c(NCCN4CCOCC4)ncnc3c2c1 -2.52%, COc1ccc(NC(=O)CSc2cc(C(=O)c3nccn3C)c3ccccc3n2)cc1 3.48%, CCOc1ccc(NC(=O)c2cc(Cl)nc3ccccc23)cc1 1.03%, C=CCNc1nc(Nc2ccccc2F)nc(OCC)n1 -4.99%, COc1ccccc1Nc1nc(NCc2ccco2)c2ccccc2n1 48%, Fc1ccccc1-c1nc(NCc2ccco2)c2ccccc2n1 -13.7%, Oc1ccccc1Nc1nc(NCc2ccccc2)c2ccccc2n1 -0.55%, OCCNc1nc(NCc2ccccc2)c2ccccc2n1 3.19%, Cc1ccc(-c2nc(NCc3ccco3)c3ccccc3n2)cc1 23.9%, Cc1ccccc1Nc1nc(NCc2ccco2)c2ccccc2n1 25.6%, CCc1noc(C)c1C(=O)Nc1ncc(C)s1 2.49%, CCC(Oc1ccccc1)C(=O)Nc1nc2ccccc2[nH]1 (configuration not stated) -3.54%, Cc1ccc2cc(C(c3nnnn3C3CCCC3)N(Cc3ccco3)Cc3cccs3)c(=O)[nH]c2c1 (configuration not stated) -2.55%
